Reference: PubChem BioAssay (NCI)
About 79,000 compounds went through this panel and 15% of them were active in at least one assay; those are over-represented in the sample as a whole. No stated cut-off is given here; in the data, active means growth inhibition above about 70%; inactive means the rest.

Legend:
[1] = NCI Yeast Anticancer Drug Screen. Data for the rad50 strain (AID 155);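 further: 0% = growth of vehicle-only cultures of the same strain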; conditions: S. cerevisiae rad50 strain growth inhibition; at 50.0 µM; active compounds read high
In short: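 Relative growth inhibition (compound vs vehicle) was measured in yeast with a defined repair-gene alteration.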

[2] = NCI Yeast Anticancer Drug Screen. Data for the mec2-1 strain (AID 157); conditions: S. cerevisiae mec2-1 strain, at 50.0 µM, active compounds read high
In short: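 Test agents were screened against the mec2-1 yeast strain, with defined DNA repair or cell cycle alteration. Growth was scored as inhibition against vehicle-only controls.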

[3] = NCI Yeast Anticancer Drug Screen. Data for the sgs1 mgt1 strain (AID 161);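 further: 0% = growth of cultures given vehicle only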; conditions: S. cerevisiae sgs1 mgt1 strain, at 50.0 µM, active compounds read high
In short: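 Test agents were incubated with a DNA-repair-mutant yeast strain. Growth was then read and compared against vehicle-treated controls.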

[4] = NCI Yeast Anticancer Drug Screen. Data for the cln2 rad14 strain (AID 165);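 further: 0% = growth equal to vehicle treated cultures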; conditions: S. cerevisiae cln2 rad14 strain, at 50.0 µM, active compounds read high
In short: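 Growth of compound-exposed yeast (cln2 rad14 genotype) measured and expressed as inhibition relative to vehicle.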

[5] = NCI Yeast Anticancer Drug Screen. Data for the bub3 strain (AID 167); conditions: S. cerevisiae bub3 mutant strain, at 50.0 µM, active compounds read high
In short: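 Screening used yeast with an engineered genetic alteration affecting cell cycle control. Compound-exposed cultures were compared with vehicle cultures, and reduced growth was taken as inhibition.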

[6] = NCI Yeast Anticancer Drug Screen. Data for the mlh1 rad18 strain (AID 175); conditions: S. cerevisiae mlh1 rad18 strain growth inhibition; at 50.0 µM; active compounds read high
In short: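 In this whole-cell yeast screen, a strain with altered DNA damage repair is challenged with compound, and its growth is measured against matched vehicle-treated controls.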

Measured: growth inhibition

COc1cc(/C=C2\Cc3ccccc3C2=O)cc(OC)c1OC
inactive: [1] -13% | [2] -14.8% | [3] -15.8% | [4] 18.3% | [5] -14.1% | [6] -13.1%

CC(=O)C1=C(O)C(Cc2ccccc2)NC1=O (centres undefined)
inactive: [1] 11.9% | [2] -0.2% | [3] 1.95% | [4] -37.1% | [5] -18.4% | [6] 10.7%

O=C(NNC(=O)c1ccc2ccccc2c1)c1ccc(F)cc1
inactive: [1] 4.05% | [2] 0.9% | [3] 3.8% | [4] 3.05% | [5] 10.2% | [6] 10.2%

COC(=O)CC(NC(=O)C(Cc1cncn1C(=O)OCc1ccccc1)NC(=O)OCc1ccccc1)C(=O)O (centres undefined)
inactive: [1] 10.2% | [2] 3.25% | [3] 0.45% | [4] 6.8% | [5] 0.05% | [6] -4.55%

O=C(O)c1ccc(NC(NC(=O)C(C(F)(F)F)C(F)(F)F)(C(F)(F)F)C(F)(F)F)cc1
inactive: [1] 20.2% | [2] 14.4% | [3] 8.9% | [4] 1.2% | [5] 11.2% | [6] 14.4%

O=c1cc(N2CCOCC2)n2c(ccc3ccccc32)n1
inactive: [1] -17.9% | [2] -2.4% | [3] -10.4% | [4] 13.2% | [5] 22% | [6] -2.6%

CCCNC(=O)/C=C/C(=O)NCCC
inactive: [1] 8.55% | [2] -0.8% | [3] -1.55% | [4] -43.2% | [5] -6% | [6] 4.1%

O=C(O)C1C2OC3C(OC(=O)C31)C2Cl (centres undefined)
inactive: [1] -4.5% | [2] 6% | [3] 9.85% | [4] -14.3% | [5] -6.5% | [6] -12.3%

COC(=O)C1(C)CCCC2(C)C3CCC(C(C)C)CC3CCC12 (centres undefined)
inactive: [1] 24.9% | [2] -12.8% | [3] 20.1% | [4] -12.6% | [5] -5.9% | [6] 8.65%

CC(=O)c1ccc(NC(N)=O)cc1
inactive: [1] 2.15% | [2] -10.4% | [3] 5.3% | [4] -8.1% | [5] -7.15% | [6] -12.5%

COc1ccc(C2C3=CONC3CC3CCCCC32)cc1 (centres undefined)
inactive: [1] 4.5% | [2] -34.5% | [3] -0.4% | [4] 8.25% | [5] 6.25% | [6] 6.5%

C=CCOc1cc(=O)[nH]c2ccccc12
inactive: [1] -14.1% | [2] -4.4% | [3] -0.9% | [4] -51.1% | [5] -0.45% | [6] 2.9%

CCOC(=O)C1(O)c2ccccc2NC(=S)N1CC(Br)CBr (centres undefined)
inactive: [1] 19.9% | [2] -60.3% | [3] 15.8% | [4] -7.6% | [5] 2.35% | [6] 32.6%

Cc1cccnc1NC=O
inactive: [1] -10.7% | [2] -12.2% | [3] -4.8% | [4] -17.6% | [5] -24.7% | [6] -9.7%

CC(C)CCC[C@@H](C)[C@H]1CC[C@H]2[C@@H]3CC=C4C[C@@H](Cl)CC[C@]4(C)[C@H]3CC[C@]12C
inactive: [1] -3.75% | [2] -13.8% | [3] -20% | [4] -2.8% | [5] -8.9% | [6] -0.35%

CC(C)(C)OC(=O)NC(CCC(=O)OCc1ccccc1)C(=O)NCCCO (centres undefined)
inactive: [1] -11.8% | [2] -35.3% | [3] 8.4% | [4] -9.35% | [5] -15.7% | [6] 9.8%

CC(=O)C(/C=N\N=C(/C)c1cn[nH]c1C)=C(/C)O
inactive: [1] -54.8% | [2] -21.6% | [3] -18.7% | [4] -58.1% | [5] 8.6% | [6] -18.6%

c1ccc2c(c1)nnn2CN1CCOCC1
inactive: [1] -6.3% | [2] 17.1% | [3] -26.6% | [4] -22.9% | [5] 3.15% | [6] 5.7%

O=c1c(SCc2ccccc2Cl)c(SCc2ccccc2Cl)cnn1-c1ccccc1
inactive: [1] 10.7% | [2] -3.05% | [3] 12.6% | [4] 23.4% | [5] 7.15% | [6] 1.45%
